From paper PMC7819943, “Rice protein-binding microarrays: a tool to detect cis-acting elements near promoter regions in rice”
Whole data set: some 35,000 sequences, median “fluorescence intensity (a.u.)” near 10,000, cut for the highest 2% near 52,000. The list comes from a sample in which the highest values are over-represented; it also holds similar and randomly drawn sequences.

Molecular target: T1, OsWOX13 (Oryza sativa, UniProt Q5QMM3 1-267)
T1 sequence: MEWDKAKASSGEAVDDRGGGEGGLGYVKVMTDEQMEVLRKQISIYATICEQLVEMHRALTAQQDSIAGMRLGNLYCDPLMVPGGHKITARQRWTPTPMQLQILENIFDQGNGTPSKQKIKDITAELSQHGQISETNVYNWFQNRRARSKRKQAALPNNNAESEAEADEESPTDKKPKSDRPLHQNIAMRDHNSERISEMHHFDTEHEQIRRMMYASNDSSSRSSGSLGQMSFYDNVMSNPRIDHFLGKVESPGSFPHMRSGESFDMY
Test: protein-binding microarray (RPBM); PBS, 2% BSA, 51.3 ng/ul salmon testes DNA, 50 uM zinc acetate, 200 nM TF, 25 C, 1 h; high values mean tight binding
Conditions: protein: recombinant; tags: N-terminal polyhistidine and DsRed monomer fusion (pET32a); label: CyDye5-dUTP incorporated in the synthesized complementary strand; 3' TTTTT single-stranded linker to array surface; dsDNA, one strand shown
How it was run: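 Transcription factors were made in E. coli BL21-CodonPlus as N-terminal fusions to a polyhistidine tag and DsRed, then purified on Ni–NTA. After primer extension with Cy5-dUTP and blocking with 2% BSA, a custom Agilent array was exposed for 1 h at 25 °C to 200 nM protein in PBS, 2% BSA, salmon testes DNA and 50 µM zinc acetate. Washed arrays were scanned on an Axon 4000B, and the binding signal is per-feature fluorescence intensity in arbitrary units.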

In order of rising binding signal:
1. TGAAATTTCTCTTCATTTTGTTTTAAATCCTGGACAGACACGGAGTCACCTAGTGCAG  3370 fluorescence intensity (a.u.)
2. CCGGATTGCTGGATCATTTTCTTCTCGGCCCATTGGACTCCGGAGTCACCTAGTGCAG  3410 fluorescence intensity (a.u.)
3. TACTATGATTTTCTTTGAATTCAGGTCCTTGCGATTCCAGCGGAGTCACCTAGTGCAG  3510 fluorescence intensity (a.u.)
4. TGTTAGATGATAAAACATGATTAATATTTTATGTGTGACTCGGAGTCACCTAGTGCAG  4360 fluorescence intensity (a.u.)
5. CAACCAATAAATTAGAACTCCATCTCGATCATGGTGTTATCGGAGTCACCTAGTGCAG  4370 fluorescence intensity (a.u.)
6. AGATGTTTGAATAATTGATACAATATCAGGAGCGAATATGCGGAGTCACCTAGTGCAG  4430 fluorescence intensity (a.u.)
7. GTAGTGAATGGCTGCCTAATTTTGTGCATTAACCATGGTGCGGAGTCACCTAGTGCAG  5100 fluorescence intensity (a.u.)
8. ATTAATCCACAATTATCAAAAGTTTACTGTAGCATCACATCGGAGTCACCTAGTGCAG  5730 fluorescence intensity (a.u.)
9. ATTGATAACGGCAGACTAACTGATACGACAGAGATGGTCACGGAGTCACCTAGTGCAG  7620 fluorescence intensity (a.u.)
10. TGGATAATTAAGCTCATGAGACGACAACGAACAATGAATGCGGAGTCACCTAGTGCAG  8610 fluorescence intensity (a.u.)
11. ATTTGAAATTTAAATTTTAGCTTTTGCTTTAGTTTATTTGCGGAGTCACCTAGTGCAG  8720 fluorescence intensity (a.u.)
12. CTAATTAATCCGTTATTAGCACATATGTGTTACTGTAGCACGGAGTCACCTAGTGCAG  12200 fluorescence intensity (a.u.)
13. CCTAATTAATCCATAGCACATGTTTACTGTAGCGTCACATCGGAGTCACCTAGTGCAG  12400 fluorescence intensity (a.u.)
14. ATTAATCCATAATTAGCAAATGTTTACTGTAGCATCACATCGGAGTCACCTAGTGCAG  13800 fluorescence intensity (a.u.)
15. AGCCTAATTAATCCGATATTAGTAAATGTTTACTGTAGCACGGAGTCACCTAGTGCAG  15000 fluorescence intensity (a.u.)
16. AATCCATAATTAGAGAATGTTTACTGTAGCATCACATAGGCGGAGTCACCTAGTGCAG  15900 fluorescence intensity (a.u.)
17. TTTCTTAATTGTATTTCTATATGGACTTGATACCCTTCTTCGGAGTCACCTAGTGCAG  18900 fluorescence intensity (a.u.)
18. GAGAGAGAGATCAGCACATGATTGATTAAATATTAGCTTACGGAGTCACCTAGTGCAG  19100 fluorescence intensity (a.u.)
19. TAGATTAATTTGTCATCAAAACACCCTCATATAATTAATTCGGAGTCACCTAGTGCAG  19200 fluorescence intensity (a.u.)
20. TCATCAGTTAATTAATACATGCATATTATATTATATAGGGCGGAGTCACCTAGTGCAG  20200 fluorescence intensity (a.u.)
21. ATCTTAATTTACCTTTCACTGCATCTAATATGTCACTTTGCGGAGTCACCTAGTGCAG  20700 fluorescence intensity (a.u.)
22. TGTAATAGTGGGTTAATTAATTAGCTTGCCAGCTTCAGGGCGGAGTCACCTAGTGCAG  21900 fluorescence intensity (a.u.)
23. TTGGTGTAATTGACATGCGGGCCCACAATTTTATTATTTTCGGAGTCACCTAGTGCAG  23800 fluorescence intensity (a.u.)
24. ATAAATTAGCACCCACCTCTGCCTTCCTACCTTCCCCTCCCGGAGTCACCTAGTGCAG  24900 fluorescence intensity (a.u.)
25. TTCATAATTAGCACATGTTTACTGTGGTATCACATGGACTCGGAGTCACCTAGTGCAG  25200 fluorescence intensity (a.u.)
26. GGCTTGATTTATTGATTTGTTCTTTAGTACTCCAGTTCAACGGAGTCACCTAGTGCAG  25700 fluorescence intensity (a.u.)
27. AATAACTGATAAAAGATATATGATTTTGGAGAAATGTGTGCGGAGTCACCTAGTGCAG  26100 fluorescence intensity (a.u.)
28. TTAATTGGATATATGATGTTGCAAATTTGCCTATTCAGAACGGAGTCACCTAGTGCAG  27000 fluorescence intensity (a.u.)
29. CCATTTCTTGCTGATGATTGATGATGAACATTTCTAATAGCGGAGTCACCTAGTGCAG  27400 fluorescence intensity (a.u.)
30. TAAACCTAATTAATCATCATTAGCAAATGTTTACTGTAGCCGGAGTCACCTAGTGCAG  30400 fluorescence intensity (a.u.)
31. TCCATAATTAGCGGCTGATTACTGTAGCATCACTGTAGCACGGAGTCACCTAGTGCAG  31200 fluorescence intensity (a.u.)
32. GCATGAAGACATCAATTAATTAATTGCATGGTTACATGCACGGAGTCACCTAGTGCAG  37200 fluorescence intensity (a.u.)
33. CCGTGATTAGCGACATTGCTGTGTGCAACGTTTGTTCCTTCGGAGTCACCTAGTGCAG  37600 fluorescence intensity (a.u.)
34. ATGATTAGCAGCTGATTACTGTAGCATTACTGTAGCAAATCGGAGTCACCTAGTGCAG  45200 fluorescence intensity (a.u.)
35. AGCCTAATTAATCTATAATTAGAGAATGTTTACTGTAGCACGGAGTCACCTAGTGCAG  46200 fluorescence intensity (a.u.)
36. AGCCTAATTAATCCATAATTAACATATGTTTACTGTAGCACGGAGTCACCTAGTGCAG  53000 fluorescence intensity (a.u.)
37. TCATAATTAATTAGAAGTGGCTGCATGTGAGAATGTTTGGCGGAGTCACCTAGTGCAG  53800 fluorescence intensity (a.u.)
38. AAGTCTAATTAATTCATAATTAGCACATGTTTACTGTAGCCGGAGTCACCTAGTGCAG  53800 fluorescence intensity (a.u.)
39. AGCCTAATTAATACATAATTAGCACATGTTTACTGTAGCACGGAGTCACCTAGTGCAG  55100 fluorescence intensity (a.u.)
40. AATAATTAATTAATCATAGCTTGCAACTGCATATGTAGGGCGGAGTCACCTAGTGCAG  56700 fluorescence intensity (a.u.)
41. TCCATAATTAGCAGCTGATTACTGTAGTATTACTGTAGCACGGAGTCACCTAGTGCAG  60800 fluorescence intensity (a.u.)
42. CCTAATTAATCCATAATTATCAAAAGTTTACTGTAGCATCCGGAGTCACCTAGTGCAG  62800 fluorescence intensity (a.u.)
